Test results from PubChem BioAssay.
Calls of active or inactive are those of the source.

Assays:
[1] = tested on: Plasmodium falciparum Sir2 (PF13_0152, Sir2A); test: Plasmodium falciparum Sir2A binding compounds – biochemical, small-molecule microarray, 635 nm fluorescence, primary screen (AID 1098); conditions: fluorescence 635 nm, higher = more signal;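 further: score merges spot fluorescence intensity with its signal-to-noise ratio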
[2] = probe aDKK1 binding to arrayed compounds – biochemical, biotinylated probe, 635/667 nm fluorescence, primary screen (AID 1099); conditions: small-molecule microarray, higher = more signal;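 further: score merges 667nm spot fluorescence with signal to noise across triplicate slides; reference of the scale not given here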
[3] = probe aCHRDL2 binding to arrayed compounds – biochemical, biotinylated probe, 635/667 nm fluorescence, primary screen (AID 1100); conditions: small-molecule microarray, higher = more signal
[4] = change in splice reporter luminescence, either direction, cell-based, HEK293, spliceosome inhibition project, primary screen (AID 1101); conditions: HEK293 splicing luciferase reporter, 24 h, higher = more signal, called active from +8 up or from −8 down;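 further: HEK293 cells carrying a splicing-competent luciferase reporter gene; test concentration not given here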
[5] = biological target: Fibroblast growth factor 10 (Homo sapiens) (UniProt O15520); test: compounds binding fibroblast growth factor 10 – biochemical, small-molecule microarray, 635 nm fluorescence, primary screen (AID 1102); conditions: FGF10 binding, fluorescence 635 nm, higher = more signal
Sequence of Fibroblast growth factor 10 (Homo sapiens) (O15520 whole entry, looked up): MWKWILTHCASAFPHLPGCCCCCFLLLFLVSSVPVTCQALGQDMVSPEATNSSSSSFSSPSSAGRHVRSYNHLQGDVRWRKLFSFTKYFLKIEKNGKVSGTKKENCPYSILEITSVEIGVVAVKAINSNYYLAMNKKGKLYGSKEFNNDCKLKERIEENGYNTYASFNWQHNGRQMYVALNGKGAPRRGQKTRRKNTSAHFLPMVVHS

[6] = tested on: glycogen synthase kinase-3 (GSK3A per assay name; protocol says GSK3B); test: compounds binding glycogen synthase kinase-3 – biochemical, small-molecule microarray, 635 nm fluorescence, GSK3A, primary screen (AID 1103); conditions: fluorescence 635 nm, higher = more signal; further: the record names both GSK3A and GSK3B
[7] = biological target: Epidermal growth factor receptor (Homo sapiens) (UniProt P00533); test: compounds binding epidermal growth factor receptor – biochemical, small-molecule microarray, 635 nm fluorescence, primary screen (AID 1104); conditions: EGFR binding, higher = more signal;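 further: score merges 667 nm emission intensity with spot signal to noise over triplicate slides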
Sequence of Epidermal growth factor receptor (Homo sapiens) (P00533 whole entry, looked up): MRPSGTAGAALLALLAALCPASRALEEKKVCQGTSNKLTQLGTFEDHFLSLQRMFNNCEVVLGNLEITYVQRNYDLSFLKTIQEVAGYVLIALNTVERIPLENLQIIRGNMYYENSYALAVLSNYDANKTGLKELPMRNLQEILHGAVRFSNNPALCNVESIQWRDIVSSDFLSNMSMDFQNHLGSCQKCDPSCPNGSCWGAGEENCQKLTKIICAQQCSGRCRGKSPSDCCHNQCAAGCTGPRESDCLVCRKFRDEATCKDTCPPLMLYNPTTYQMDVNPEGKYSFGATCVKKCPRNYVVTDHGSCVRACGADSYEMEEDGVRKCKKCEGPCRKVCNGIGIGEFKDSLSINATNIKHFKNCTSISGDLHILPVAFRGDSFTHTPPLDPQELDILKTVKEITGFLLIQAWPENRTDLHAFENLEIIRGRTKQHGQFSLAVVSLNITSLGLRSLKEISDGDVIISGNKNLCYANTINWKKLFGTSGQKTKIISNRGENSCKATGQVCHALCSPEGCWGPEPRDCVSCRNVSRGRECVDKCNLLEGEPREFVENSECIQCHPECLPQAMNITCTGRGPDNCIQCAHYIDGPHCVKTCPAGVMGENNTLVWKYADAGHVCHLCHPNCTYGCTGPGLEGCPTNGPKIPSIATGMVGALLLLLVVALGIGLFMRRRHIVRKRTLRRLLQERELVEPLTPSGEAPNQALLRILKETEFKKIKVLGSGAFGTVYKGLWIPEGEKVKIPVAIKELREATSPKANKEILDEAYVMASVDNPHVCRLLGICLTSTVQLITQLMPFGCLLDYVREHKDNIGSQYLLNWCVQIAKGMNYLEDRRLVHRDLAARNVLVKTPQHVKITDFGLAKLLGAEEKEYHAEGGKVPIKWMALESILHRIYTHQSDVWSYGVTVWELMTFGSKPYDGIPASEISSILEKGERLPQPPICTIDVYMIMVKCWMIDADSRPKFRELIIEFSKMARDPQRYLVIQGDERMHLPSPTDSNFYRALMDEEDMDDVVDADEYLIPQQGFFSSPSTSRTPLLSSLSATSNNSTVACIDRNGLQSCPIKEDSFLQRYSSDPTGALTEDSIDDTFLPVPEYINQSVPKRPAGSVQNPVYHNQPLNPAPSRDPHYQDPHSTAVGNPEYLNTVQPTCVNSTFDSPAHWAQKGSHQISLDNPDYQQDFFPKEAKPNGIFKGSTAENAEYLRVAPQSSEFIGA

[8] = biological target: Follistatin-related protein 3 (Homo sapiens) (UniProt O95633); test: compounds binding follistatin-related protein 3 – biochemical, small-molecule microarray, 635 nm fluorescence, primary screen (AID 1105); conditions: FSTL3 binding, higher = more signal;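 further: score merges emission near 667 nm and signal to noise per printed spot across three slides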
Sequence of Follistatin-related protein 3 (Homo sapiens) (O95633 whole entry, looked up): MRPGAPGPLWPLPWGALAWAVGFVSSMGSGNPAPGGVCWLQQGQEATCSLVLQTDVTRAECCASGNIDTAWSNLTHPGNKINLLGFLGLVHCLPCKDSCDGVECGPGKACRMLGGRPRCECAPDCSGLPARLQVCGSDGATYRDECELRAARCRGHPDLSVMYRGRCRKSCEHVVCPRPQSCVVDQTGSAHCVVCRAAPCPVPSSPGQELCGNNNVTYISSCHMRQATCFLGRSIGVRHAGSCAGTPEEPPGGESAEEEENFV

[9] = biological target: Dickkopf-related protein 1 (Homo sapiens) (UniProt O94907); test: small molecules binding DKK1 protein – biochemical, small-molecule microarray, 635 nm fluorescence scan, primary screen (AID 1106); conditions: higher = more signal;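 further: score merges emission near 667 nm with signal to noise over three replicate slides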
Sequence of Dickkopf-related protein 1 (Homo sapiens) (O94907 whole entry, looked up): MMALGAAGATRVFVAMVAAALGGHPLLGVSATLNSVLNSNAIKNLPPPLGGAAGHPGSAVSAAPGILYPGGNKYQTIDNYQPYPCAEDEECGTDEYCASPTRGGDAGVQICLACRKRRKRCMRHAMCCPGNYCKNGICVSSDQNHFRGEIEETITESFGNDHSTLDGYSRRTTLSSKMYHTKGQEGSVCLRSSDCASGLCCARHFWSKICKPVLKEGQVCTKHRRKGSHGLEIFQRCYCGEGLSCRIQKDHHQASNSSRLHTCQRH

[10] = tested on: Inhibin beta A chain (activin A); test: small molecules binding activin A – biochemical, small-molecule microarray, 635 nm fluorescence scan, primary screen (AID 1107); conditions: INHBA, higher = more signal;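 further: mouse activin A protein probed at 4.33 µg/mL on printed slides; score merges bound-protein fluorescence near 667 nm with spot signal-to-noise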

Row | SMILES | composite z-score [1] | composite z-score [2] | composite z-score [3] | z-score [4] | composite z-score [5] | composite z-score [6] | composite z-score [7] | composite z-score [8] | composite z-score [9] | composite z-score [10]
1 | O=C1O[C@@H](c2ccccc2)[C@@H](c2ccccc2)N2[C@@H](c3ccc(OCCO)cc3)[C@]3(C(=O)Nc4ccc(C#CC5=CCCCC5)cc43)[C@@H](C(=O)O)[C@H]12 | 0.87 | 0.82 | 0.431 | 0.618 (inactive) | 0.43 | 0.661 | 0.257 | 0.636 | 0.581 | 0.784
2 | COC(=O)C[C@@H]1C[C@H](C)[C@]2(O1)C(=O)N(Cc1ccccc1)c1ccc(NC(C)=O)cc12 | 0.0968 | -0.148 | -0.448 | 0.247 (inactive) | 0.603 | 0.141 | 0.324 | 0.389 | 0.355 | 0.4
3 | COC(=O)C(CC#Cc1ccc2c(c1)[C@]1(C(=O)N2)[C@H](C(=O)NC[C@H](O)c2ccccc2)[C@H]2C(=O)O[C@H](c3ccccc3)[C@H](c3ccccc3)N2[C@@H]1c1ccc(OCCO)cc1)C(=O)OC | 1.71 | 1.61 | 0.0724 | 0.0839 (inactive) | 1.3 | 1.3 | 0.767 | 1.46 | 1.14 | 1.21
4 | CC(=O)C1=CCC(c2ccccc2)N(S(=O)(=O)c2ccc(C)cc2)C1 (stereo not given) | 1.4 | 0.196 | 0.469 | 0.0149 (inactive) | 0.586 | 0.258 | 0.255 | 1.01 | 0.0538 | 1.12
5 | COc1cccc(C(=O)O[C@H]2CC[C@]3(C)C4=C(CCC3C2(C)C)[C@]2(C)CC[C@H]([C@H](C)CCCC(C)C)[C@@]2(C)CC4)c1 (stereo not given in full) | 0.399 | -0.056 | -0.495 | -1.23 (inactive) | 0.647 | 0.495 | 0.527 | 0.459 | 0.389 | 0.468
6 | CCCCCN1CC=CC23O[C@@H]4C=CCOC(=O)[C@@H]4[C@H]2C(=O)N(CCCO)[C@@H]3C1=O (stereo not given in full) | 1.63 | -0.263 | 0.359 | -1.76 (inactive) | -0.519 | 0.462 | -0.681 | -0.264 | -0.49 | 0.908
7 | COc1ccc(C#Cc2ccc3c(c2)[C@]2(C(=O)N3)[C@H](C(=O)NC[C@H](O)c3ccccc3)[C@H]3C(=O)O[C@H](c4ccccc4)[C@H](c4ccccc4)N3[C@@H]2c2ccccc2OCCO)cc1 | 1.74 | 0.408 | 0.334 | -0.955 (inactive) | 0.877 | 1.19 | 0.186 | 1.16 | 0.169 | -0.0953
8 | COCCCNC(=O)[C@@]1(CCC(=O)OC(C)(C)C)N=C(c2ccc(OCCCO)cc2)O[C@H]1c1ccccc1CN=[N+]=[N-] | 1.62 | 0.965 | 1.08 | -0.228 (inactive) | 1.56 | 1.13 | 0.123 | 0.932 | 0.119 | 0.471
9 | Cc1ccc(S[C@]2(C(=O)NC3CC3)CC(=O)N(Cc3ccccc3)[C@@H]2c2ccc(CO)cc2)cc1 | 0.325 | 0.224 | 0.892 | -0.61 (inactive) | -0.829 | -0.414 | -0.679 | -0.217 | 0.539 | 0.194
10 | C=C[C@H](C)[C@@H](O)c1ccc(O)c2ccccc12 | 1.43 | -0.302 | -0.0488 | -0.0352 (inactive) | -0.152 | -0.61 | -0.775 | -0.189 | 0.0078 | 1.28
11 | CCOC(=O)C1=CCC(c2ccc([N+](=O)[O-])cc2)N(S(=O)(=O)c2ccc(C)cc2)C1 (stereo not given) | 0.376 | 0.616 | 0.983 | -0.22 (inactive) | -0.0502 | 0.0526 | -0.356 | 0.171 | -0.421 | 1.32
12 | N#Cc1ccc(NN2C(C(O)c3ccc([N+](=O)[O-])cc3)C=CC3C(=O)N(c4ccccc4)C(=O)C32)cc1 (stereo not given) | 1.29 | 0.829 | 1.08 | 2.23 (inactive) | 0.626 | 0.751 | 0.0159 | 0.422 | -0.392 | 0.787
13 | O=C(O)[C@H]1C[C@H]2C(=O)NCC(=O)N2[C@H]1c1ccc(O)cc1 | 0.237 | -0.248 | -0.346 | -0.821 (inactive) | 0.413 | 0.504 | -0.213 | 0.845 | 0.681 | 0.23
14 | N#Cc1ccc(NN2C(C(O)c3cccs3)C=CC3C(=O)N(c4ccccc4)C(=O)C32)cc1 (stereo not given) | 0.15 | -0.0705 | -0.25 | -0.626 (inactive) | 1.18 | 0.349 | 0.55 | 0.642 | -0.271 | 0.207
15 | [N-]=[N+]=Nc1ccccc1[C@H]1OC(c2ccc(OCCCO)cc2)=N[C@@]1(CCS(=O)(=O)c1ccccc1)C(=O)O | 1.31 | 0.503 | 1.14 | -0.433 (inactive) | 0.104 | -0.359 | -0.18 | -0.116 | -0.601 | 1.25
16 | COCCOC(=O)N1C(=O)[C@@]2(c3ccccc31)[C@H](C(=O)Nc1nc3ccccc3s1)[C@H]1C(=O)O[C@H](c3ccccc3)[C@H](c3ccccc3)N1[C@@H]2c1ccc(OCCO)cc1 | 1.11 | 0.186 | 0.54 | -0.128 (inactive) | 1.26 | 1.3 | 0.331 | 1.11 | 0.427 | 0.464
